From ChEMBL document CHEMBL1961873, “Compounds: GSK PKIS; Assays: Nanosyn kinase panel” (2012)

Key:
[1] = molecular target: Death-associated protein kinase 1 (Homo sapiens) (UniProt P53355); conditions: at 1 µM;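 also: each value is a mean inhibition figure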
[2] = molecular target: T1, Serine/threonine-protein kinase DCLK2 (Homo sapiens) (UniProt Q8N568); conditions: at 0.1 µM
T1 sequence (whole entry): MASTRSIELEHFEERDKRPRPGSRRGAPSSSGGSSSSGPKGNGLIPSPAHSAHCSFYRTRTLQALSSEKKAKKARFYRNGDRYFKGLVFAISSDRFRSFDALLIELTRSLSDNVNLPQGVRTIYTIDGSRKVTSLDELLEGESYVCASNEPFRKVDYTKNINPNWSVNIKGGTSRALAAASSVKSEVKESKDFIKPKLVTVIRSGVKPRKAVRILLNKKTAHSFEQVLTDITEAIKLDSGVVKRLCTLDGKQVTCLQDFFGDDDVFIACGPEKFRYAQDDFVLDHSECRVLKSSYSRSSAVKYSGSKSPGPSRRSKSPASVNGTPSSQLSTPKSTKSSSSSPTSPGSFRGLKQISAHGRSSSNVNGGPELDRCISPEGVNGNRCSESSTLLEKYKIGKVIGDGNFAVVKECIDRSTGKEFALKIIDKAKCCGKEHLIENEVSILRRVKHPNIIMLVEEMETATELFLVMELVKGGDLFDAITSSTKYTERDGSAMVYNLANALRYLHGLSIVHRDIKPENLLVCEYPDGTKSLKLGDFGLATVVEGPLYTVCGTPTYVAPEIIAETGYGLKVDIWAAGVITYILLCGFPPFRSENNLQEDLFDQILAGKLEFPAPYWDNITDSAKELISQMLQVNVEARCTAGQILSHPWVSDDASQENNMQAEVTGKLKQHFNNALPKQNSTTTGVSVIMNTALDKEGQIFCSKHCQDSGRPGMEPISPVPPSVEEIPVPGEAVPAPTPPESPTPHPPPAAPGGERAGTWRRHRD

[3] = molecular target: T1, Serine/threonine-protein kinase DCLK2 (Homo sapiens); conditions: at 1 µM
[4] = molecular target: MAP kinase-activated protein kinase 2 (Homo sapiens) (UniProt P49137); conditions: at 0.1 µM
[5] = molecular target: MAP kinase-activated protein kinase 2 (Homo sapiens) (UniProt P49137); conditions: at 1 µM
[6] = molecular target: MAP kinase-activated protein kinase 3 (Homo sapiens) (UniProt Q16644); conditions: at 0.1 µM
[7] = molecular target: MAP kinase-activated protein kinase 3 (Homo sapiens) (UniProt Q16644); conditions: at 1 µM
[8] = molecular target: Serine/threonine-protein kinase MARK1 (Homo sapiens) (UniProt Q9P0L2); conditions: at 0.1 µM
[9] = molecular target: Serine/threonine-protein kinase MARK1 (Homo sapiens) (UniProt Q9P0L2); conditions: at 1 µM
[10] = molecular target: MAP/microtubule affinity-regulating kinase 3 (Homo sapiens) (UniProt P27448); conditions: at 0.1 µM
[11] = molecular target: MAP/microtubule affinity-regulating kinase 3 (Homo sapiens) (UniProt P27448); conditions: at 1 µM
[12] = molecular target: T2, MAP/microtubule affinity-regulating kinase 4 (Homo sapiens) (UniProt Q96L34); conditions: at 0.1 µM
T2 sequence (whole entry): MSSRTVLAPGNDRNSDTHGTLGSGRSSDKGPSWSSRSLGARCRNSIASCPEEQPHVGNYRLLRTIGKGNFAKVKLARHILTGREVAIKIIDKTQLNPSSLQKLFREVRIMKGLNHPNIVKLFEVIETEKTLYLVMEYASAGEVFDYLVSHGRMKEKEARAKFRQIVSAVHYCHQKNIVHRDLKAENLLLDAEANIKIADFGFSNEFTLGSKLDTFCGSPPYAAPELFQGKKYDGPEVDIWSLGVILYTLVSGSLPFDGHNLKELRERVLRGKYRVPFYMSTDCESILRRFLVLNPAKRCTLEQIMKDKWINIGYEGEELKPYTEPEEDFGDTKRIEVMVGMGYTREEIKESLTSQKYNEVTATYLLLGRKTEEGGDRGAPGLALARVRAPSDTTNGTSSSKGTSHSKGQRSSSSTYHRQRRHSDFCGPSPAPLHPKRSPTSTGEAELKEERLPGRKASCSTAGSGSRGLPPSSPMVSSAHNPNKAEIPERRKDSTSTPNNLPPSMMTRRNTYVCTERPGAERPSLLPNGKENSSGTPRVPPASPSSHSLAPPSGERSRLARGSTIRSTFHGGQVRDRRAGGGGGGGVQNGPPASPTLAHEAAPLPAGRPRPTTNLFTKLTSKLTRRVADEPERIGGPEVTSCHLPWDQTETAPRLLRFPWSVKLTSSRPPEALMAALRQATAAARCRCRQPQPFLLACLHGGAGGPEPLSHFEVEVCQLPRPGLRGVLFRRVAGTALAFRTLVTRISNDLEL

[13] = molecular target: T2, MAP/microtubule affinity-regulating kinase 4 (Homo sapiens); conditions: at 1 µM
[14] = molecular target: Maternal embryonic leucine zipper kinase (Homo sapiens) (UniProt Q14680); conditions: at 0.1 µM
[15] = molecular target: Maternal embryonic leucine zipper kinase (Homo sapiens) (UniProt Q14680); conditions: at 1 µM
[16] = molecular target: MAP kinase-interacting serine/threonine-protein kinase 1 (Homo sapiens) (UniProt Q9BUB5); conditions: at 0.1 µM
[17] = molecular target: MAP kinase-interacting serine/threonine-protein kinase 1 (Homo sapiens) (UniProt Q9BUB5); conditions: at 1 µM
[18] = molecular target: MAP kinase-interacting serine/threonine-protein kinase 2 (Homo sapiens) (UniProt Q9HBH9); conditions: at 0.1 µM
[19] = molecular target: MAP kinase-interacting serine/threonine-protein kinase 2 (Homo sapiens) (UniProt Q9HBH9); conditions: at 1 µM
[20] = molecular target: Serine/threonine-protein kinase MARK2 (Homo sapiens) (UniProt Q7KZI7); conditions: at 0.1 µM;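 also: mean percent inhibition of PAR-1Balpha kinase activity, reported from the GSK PKIS screen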

Chain of Maternal embryonic leucine zipper kinase (Homo sapiens) (Q14680 whole entry, looked up): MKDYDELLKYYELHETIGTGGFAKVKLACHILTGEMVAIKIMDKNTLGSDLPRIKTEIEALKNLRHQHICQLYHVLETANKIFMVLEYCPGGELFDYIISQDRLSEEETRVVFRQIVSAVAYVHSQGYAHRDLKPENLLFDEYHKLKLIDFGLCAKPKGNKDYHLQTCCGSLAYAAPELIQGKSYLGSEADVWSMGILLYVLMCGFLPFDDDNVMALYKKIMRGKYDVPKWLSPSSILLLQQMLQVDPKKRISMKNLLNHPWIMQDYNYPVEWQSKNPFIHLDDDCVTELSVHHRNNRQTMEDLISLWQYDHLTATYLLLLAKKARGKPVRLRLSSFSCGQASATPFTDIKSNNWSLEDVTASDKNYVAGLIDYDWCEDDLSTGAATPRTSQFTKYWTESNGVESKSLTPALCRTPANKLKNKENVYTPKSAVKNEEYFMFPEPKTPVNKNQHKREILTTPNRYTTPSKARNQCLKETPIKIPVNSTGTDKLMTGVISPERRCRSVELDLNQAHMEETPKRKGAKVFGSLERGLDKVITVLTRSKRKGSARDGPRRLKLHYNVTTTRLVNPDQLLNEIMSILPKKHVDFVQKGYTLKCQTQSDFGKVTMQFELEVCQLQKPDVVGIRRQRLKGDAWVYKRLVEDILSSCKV
Chain of Death-associated protein kinase 1 (Homo sapiens) (P53355 whole entry, looked up): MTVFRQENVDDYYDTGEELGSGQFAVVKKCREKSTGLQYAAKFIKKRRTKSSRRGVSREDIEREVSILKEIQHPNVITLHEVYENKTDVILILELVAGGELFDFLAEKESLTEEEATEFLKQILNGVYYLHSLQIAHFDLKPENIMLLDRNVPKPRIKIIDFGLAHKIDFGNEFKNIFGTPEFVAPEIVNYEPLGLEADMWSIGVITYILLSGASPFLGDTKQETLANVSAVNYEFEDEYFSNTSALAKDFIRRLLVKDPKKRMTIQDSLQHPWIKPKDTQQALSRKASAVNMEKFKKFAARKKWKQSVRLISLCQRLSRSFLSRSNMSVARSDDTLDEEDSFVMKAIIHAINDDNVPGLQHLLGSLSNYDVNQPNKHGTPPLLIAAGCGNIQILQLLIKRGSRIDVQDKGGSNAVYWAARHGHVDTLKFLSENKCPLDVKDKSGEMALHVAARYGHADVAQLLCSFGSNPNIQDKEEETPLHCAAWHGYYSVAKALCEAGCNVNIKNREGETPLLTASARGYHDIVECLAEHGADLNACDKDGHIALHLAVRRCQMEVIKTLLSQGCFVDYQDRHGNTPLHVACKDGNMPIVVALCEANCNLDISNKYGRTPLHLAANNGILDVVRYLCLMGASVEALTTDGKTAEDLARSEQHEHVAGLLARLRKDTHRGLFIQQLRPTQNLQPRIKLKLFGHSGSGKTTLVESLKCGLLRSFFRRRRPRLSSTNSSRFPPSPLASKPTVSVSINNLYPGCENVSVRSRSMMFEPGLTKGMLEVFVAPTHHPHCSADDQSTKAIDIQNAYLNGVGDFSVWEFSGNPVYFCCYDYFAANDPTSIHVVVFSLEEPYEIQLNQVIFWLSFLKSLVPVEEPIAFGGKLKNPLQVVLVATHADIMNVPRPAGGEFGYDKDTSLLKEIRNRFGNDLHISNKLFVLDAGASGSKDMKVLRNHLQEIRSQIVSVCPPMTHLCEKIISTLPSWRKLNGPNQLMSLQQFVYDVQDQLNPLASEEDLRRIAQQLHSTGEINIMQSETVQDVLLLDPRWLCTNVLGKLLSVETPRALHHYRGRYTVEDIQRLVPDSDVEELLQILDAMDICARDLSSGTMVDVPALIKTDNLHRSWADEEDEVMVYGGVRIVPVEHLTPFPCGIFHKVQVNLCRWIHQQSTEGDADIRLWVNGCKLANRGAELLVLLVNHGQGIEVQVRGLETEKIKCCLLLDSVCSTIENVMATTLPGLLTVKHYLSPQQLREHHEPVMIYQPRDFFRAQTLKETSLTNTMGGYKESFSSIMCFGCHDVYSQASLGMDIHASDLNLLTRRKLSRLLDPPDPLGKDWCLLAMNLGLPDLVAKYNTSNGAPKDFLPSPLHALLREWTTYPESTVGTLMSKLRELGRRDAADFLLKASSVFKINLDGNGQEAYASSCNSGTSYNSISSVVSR
Chain of MAP kinase-interacting serine/threonine-protein kinase 1 (Homo sapiens) (Q9BUB5 whole entry, looked up): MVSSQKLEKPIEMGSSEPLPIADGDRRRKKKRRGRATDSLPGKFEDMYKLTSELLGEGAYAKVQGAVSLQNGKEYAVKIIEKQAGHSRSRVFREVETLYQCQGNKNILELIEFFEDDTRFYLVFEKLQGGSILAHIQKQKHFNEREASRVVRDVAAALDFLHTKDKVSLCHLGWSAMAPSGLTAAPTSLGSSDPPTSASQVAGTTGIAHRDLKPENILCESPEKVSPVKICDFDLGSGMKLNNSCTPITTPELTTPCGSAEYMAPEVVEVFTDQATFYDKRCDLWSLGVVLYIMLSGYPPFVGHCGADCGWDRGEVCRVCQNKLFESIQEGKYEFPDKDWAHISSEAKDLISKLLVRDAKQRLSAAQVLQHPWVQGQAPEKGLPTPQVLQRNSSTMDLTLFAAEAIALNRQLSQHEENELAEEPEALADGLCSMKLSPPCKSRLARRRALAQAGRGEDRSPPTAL
Chain of MAP kinase-activated protein kinase 2 (Homo sapiens) (P49137 whole entry, looked up): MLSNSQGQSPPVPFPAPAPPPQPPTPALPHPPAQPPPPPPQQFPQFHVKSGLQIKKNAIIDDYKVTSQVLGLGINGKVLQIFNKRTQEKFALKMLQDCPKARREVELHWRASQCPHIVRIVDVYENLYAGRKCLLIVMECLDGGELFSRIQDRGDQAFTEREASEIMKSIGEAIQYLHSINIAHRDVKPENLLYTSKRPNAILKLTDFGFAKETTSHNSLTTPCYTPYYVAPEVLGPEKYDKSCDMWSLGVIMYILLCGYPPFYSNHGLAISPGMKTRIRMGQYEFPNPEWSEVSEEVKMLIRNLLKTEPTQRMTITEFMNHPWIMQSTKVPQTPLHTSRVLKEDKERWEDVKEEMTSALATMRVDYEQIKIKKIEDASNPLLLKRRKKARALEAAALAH
Chain of MAP kinase-activated protein kinase 3 (Homo sapiens) (Q16644 whole entry, looked up): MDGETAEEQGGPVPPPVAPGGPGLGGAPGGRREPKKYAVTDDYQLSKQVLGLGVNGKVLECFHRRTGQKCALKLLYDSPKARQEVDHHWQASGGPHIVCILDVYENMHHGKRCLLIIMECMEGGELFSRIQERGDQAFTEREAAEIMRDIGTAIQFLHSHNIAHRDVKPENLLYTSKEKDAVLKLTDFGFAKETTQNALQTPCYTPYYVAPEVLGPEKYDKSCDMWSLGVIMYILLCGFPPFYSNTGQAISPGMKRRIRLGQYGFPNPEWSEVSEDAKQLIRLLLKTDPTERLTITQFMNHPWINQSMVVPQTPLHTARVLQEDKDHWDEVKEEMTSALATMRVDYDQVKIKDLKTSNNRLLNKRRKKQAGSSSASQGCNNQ
Chain of Serine/threonine-protein kinase MARK1 (Homo sapiens) (Q9P0L2 whole entry, looked up): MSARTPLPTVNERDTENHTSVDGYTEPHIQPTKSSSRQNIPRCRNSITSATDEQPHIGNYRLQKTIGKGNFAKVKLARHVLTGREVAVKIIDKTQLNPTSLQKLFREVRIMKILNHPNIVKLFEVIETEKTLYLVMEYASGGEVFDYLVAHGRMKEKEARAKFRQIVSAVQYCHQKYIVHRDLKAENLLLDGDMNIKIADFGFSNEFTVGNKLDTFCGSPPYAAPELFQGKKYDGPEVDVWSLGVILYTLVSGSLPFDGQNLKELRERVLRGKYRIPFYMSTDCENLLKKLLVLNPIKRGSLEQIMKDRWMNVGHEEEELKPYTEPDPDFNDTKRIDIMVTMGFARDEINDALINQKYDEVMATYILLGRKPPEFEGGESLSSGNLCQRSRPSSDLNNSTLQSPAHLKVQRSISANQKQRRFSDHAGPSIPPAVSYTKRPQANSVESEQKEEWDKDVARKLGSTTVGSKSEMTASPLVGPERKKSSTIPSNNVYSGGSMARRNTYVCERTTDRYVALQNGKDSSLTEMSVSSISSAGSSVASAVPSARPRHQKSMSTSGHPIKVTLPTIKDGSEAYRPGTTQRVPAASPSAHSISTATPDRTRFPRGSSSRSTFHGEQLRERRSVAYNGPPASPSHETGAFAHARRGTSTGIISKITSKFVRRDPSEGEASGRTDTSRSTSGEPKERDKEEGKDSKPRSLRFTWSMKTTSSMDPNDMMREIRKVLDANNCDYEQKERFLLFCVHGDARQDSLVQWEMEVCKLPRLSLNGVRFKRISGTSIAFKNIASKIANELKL
Chain of MAP/microtubule affinity-regulating kinase 3 (Homo sapiens) (P27448 whole entry, looked up): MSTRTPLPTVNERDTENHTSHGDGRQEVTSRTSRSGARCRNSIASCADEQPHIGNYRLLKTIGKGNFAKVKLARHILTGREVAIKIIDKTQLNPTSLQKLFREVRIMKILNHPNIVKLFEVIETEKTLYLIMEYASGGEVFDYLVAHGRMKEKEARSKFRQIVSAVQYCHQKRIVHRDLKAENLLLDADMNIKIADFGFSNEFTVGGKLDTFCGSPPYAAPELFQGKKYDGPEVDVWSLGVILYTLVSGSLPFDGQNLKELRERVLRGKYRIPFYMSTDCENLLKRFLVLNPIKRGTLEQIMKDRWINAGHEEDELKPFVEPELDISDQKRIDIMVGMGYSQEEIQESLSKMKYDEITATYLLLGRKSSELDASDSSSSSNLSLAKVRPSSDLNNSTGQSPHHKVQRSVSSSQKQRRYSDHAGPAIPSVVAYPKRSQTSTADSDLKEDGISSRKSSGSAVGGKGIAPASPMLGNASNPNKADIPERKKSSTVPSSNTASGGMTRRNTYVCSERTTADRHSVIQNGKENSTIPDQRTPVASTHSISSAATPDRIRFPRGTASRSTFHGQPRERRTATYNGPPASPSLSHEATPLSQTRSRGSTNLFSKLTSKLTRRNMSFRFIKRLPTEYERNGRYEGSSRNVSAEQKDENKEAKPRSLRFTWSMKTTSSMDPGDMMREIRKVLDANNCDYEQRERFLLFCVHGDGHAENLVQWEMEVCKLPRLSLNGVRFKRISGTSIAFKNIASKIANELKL

| Compound | inhibition [1] | inhibition [2] | inhibition [3] | inhibition [4] | inhibition [5] | inhibition [6] | inhibition [7] | inhibition [8] | inhibition [9] | inhibition [10] | inhibition [11] | inhibition [12] | inhibition [13] | inhibition [14] | inhibition [15] | inhibition [16] | inhibition [17] | inhibition [18] | inhibition [19] | inhibition [20] |
| --- | --- | --- | --- | --- | --- | --- | --- | --- | --- | --- | --- | --- | --- | --- | --- | --- | --- | --- | --- | --- |
| Cc1ccc2c(c1)/C(=N/Nc1ccc(S(N)(=O)=O)cc1)C(=O)N2 | 1.29% | 6.62% | -0.15% | -0.81% | -0.37% | 2.9% | 1.35% | 0.5% | 3.86% | -0.22% | 3.82% | 1.51% | 7.46% | -0.41% | 6.27% | 0.02% | 0.54% | -0.44% | 0% | -0.42% |
| COc1cccc(-n2nc(C)c3c(N/N=C(\C)c4ccncc4)ncnc32)c1 | -0.72% | -1% | 0.33% | 0.1% | 0.45% | 0.03% | 0.31% | 0.08% | 1.32% | -0.48% | 0.26% | -0.19% | -0.43% | -0.32% | 1.96% | 0.47% | 1.1% | -0.51% | 0.76% | -0.2% |
| [O-][S+]1CCN(Cc2ccc(-c3ccc4ncnc(Nc5ccc(OCc6ccccc6)c(Cl)c5)c4c3)o2)CC1 | 0.97% | 0.43% | 1.8% | 1% | 0.44% | 6.01% | 8.71% | 1.37% | 2.21% | -0.92% | 2.17% | 1.29% | 2.1% | 2.37% | 5.78% | 1.69% | 5.98% | 0.13% | 8.54% | 0.59% |
| CN(c1ccc(NC(=O)Nc2ccc(OC(F)(F)F)cc2)cc1)c1ccnc(Nc2cccc(S(N)(=O)=O)c2)n1 | 2.02% | -2.05% | 0.7% | 0.67% | -0.37% | 2.5% | 7.62% | 0.28% | 2.36% | 1.62% | -0.68% | 0.65% | 1.56% | 0.77% | -2.07% | 29.2% | 73.3% | 20.5% | 67.3% | -1.1% |
| COc1cc(/C=N/Nc2ncnc3c2cnn3C(C)C)ccc1O | 0.9% | 2.33% | 1.29% | 0.78% | 0.4% | 0.97% | 0.08% | 2.39% | 4.77% | 0.28% | 0.41% | 0.37% | 4.17% | 26.7% | 80.3% | 1.07% | 5.78% | 1.33% | 2.77% | -0.89% |
| NS(=O)(=O)c1ccc(-c2cc3ccncc3cc2OCc2ccccc2)cc1 | 1.02% | 0.91% | 3.41% | 1.47% | 1.1% | 5.12% | 6.72% | 0.77% | 3.63% | -0.26% | 0.1% | 0.25% | 1.99% | 1.24% | 3.87% | 4.45% | 17.7% | 4.29% | 26.4% | -2.14% |
| Cc1cc(Cl)cc2c1NC(=O)C2=NNc1ccc(S(N)(=O)=O)cc1 | 3.49% | 1.05% | 6.07% | 1.56% | 1.44% | 0.78% | 2.25% | 2.46% | 4.87% | 3.64% | 1.21% | -0.63% | -0.34% | 0.8% | 0.86% | 1.47% | 6.58% | 1.41% | 4.45% | 0.48% |
| ON=C1CCc2cc(-c3nc(C4CCNCC4)[nH]c3-c3ccncc3)ccc21 | 1.92% | 2.56% | -0.17% | -0.64% | -0.71% | 8.04% | 26.9% | 0.47% | 1.75% | 0.82% | 3.01% | 0.47% | 1.99% | -0.02% | 1.75% | 0.86% | 3.6% | 0.66% | 0.78% | -1.2% |
| CCn1c(-c2nonc2N)nc2ccc(F)cc21 | 10.7% | 0.68% | 0.5% | 2.81% | 3.62% | 4.6% | 5.57% | 14.8% | 6.7% | 2.41% | 3.73% | 2.45% | 1.33% | 1.93% | 8.51% | 3.42% | 9.46% | 2.9% | 9.38% | 2.57% |
| O=C1Nc2ccccc2/C1=C/Nc1ccc2[nH]c(=O)[nH]c2c1 | 2.63% | 0.75% | -0.33% | 2.44% | 2.97% | 6.76% | 8.08% | 6.25% | 32.5% | 2.47% | 27.5% | 4.86% | 27.1% | 5.79% | 41.4% | 5.46% | 14% | 2.62% | 10.9% | 3.32% |
| Cc1ccc(NC(=O)CC2CC2)cc1-c1ccc(C(=O)NCC2CC2)cc1 | 12.4% | 1.13% | 0.51% | 4.17% | 4.27% | 18.4% | 33.5% | 2.05% | 2.04% | 2.42% | 1.71% | 1% | -0.01% | 4.17% | 2.02% | 2.59% | 7.07% | 1.63% | 5.54% | -1.05% |
| Cc1cc(-c2ccccn2)cc(C)c1/C=C/c1cncc(-c2nn[nH]n2)c1 | 4.15% | -0.19% | 1.55% | 2.23% | 2.74% | 4.19% | 6.94% | 1.24% | 4.82% | 2.15% | 7.09% | 2.52% | 3.91% | 4.28% | 9.19% | 2.08% | 3.07% | 0.76% | 2.73% | 1.02% |
| NS(=O)(=O)c1ccc(Nc2cc(-c3cccc(O)c3)n[nH]2)cc1 | 8.63% | 0.84% | 0.2% | 1.88% | 2.79% | 4.03% | 4.03% | 5.12% | 11.5% | 5.96% | 32.5% | 3.4% | 9.85% | 4.37% | 7.45% | 3.01% | 7.14% | 0.45% | 5.79% | 1.86% |
